# Shown are actives, neighbours in structure and some others; about 3.2% of the full set was active somewhere.
# ALOX15 inhib = qHTS Assay for Inhibitors of 15-hLO (15-human lipoxygenase) | Polyunsaturated fatty acid lipoxygenase ALOX15 (Homo sapiens), P16050 | purified 15hLO-1, xylenol orange hydroperoxide absorbance | Potency, µM (highest dose often 57.1 µM), inactives show at the top dose activity change, negative = inhibition, hits mostly inhibitors | hit rate 1.4% among 74,000 | AID 887, 2007; note: % is set by controls: 0 for no effect and ±100 for the full control effect; nearly all actives have a fitted effect of over 55% in size
#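 Purified human 15hLO-1 (40 nM) in 25 mM Hepes pH 7.5, 0.01% Triton X-100, preincubated 15 min RT with compound, then 50 uM arachidonic acid for 6 min. Hydroperoxide read by ferrous/xylenol orange, 30 min; 573/405 nm absorbance ratio gave progress.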
# Casp7 inh = qHTS Assay for Allosteric/Competitive Inhibitors of Caspase-7 | P55210 | recombinant caspase-7, Ac-DEVD-AFC fluorescence rate | Potency, µM (series often up to 57.5 µM), for the others: top-dose activity change, negative = inhibition, usual class: inhibitors | hit rate 0.02% among 75,000; active = well fitted inhibition curve with a large enough effect in the main read-out, with a control signal flat, not every such curve was filed as active; inconclusive = small, poorly fitted or top-dose-only effect, or a change in a side signal; note: % of control where 0% means no effect
# Target sequence (P55210 24-198 limits assumed): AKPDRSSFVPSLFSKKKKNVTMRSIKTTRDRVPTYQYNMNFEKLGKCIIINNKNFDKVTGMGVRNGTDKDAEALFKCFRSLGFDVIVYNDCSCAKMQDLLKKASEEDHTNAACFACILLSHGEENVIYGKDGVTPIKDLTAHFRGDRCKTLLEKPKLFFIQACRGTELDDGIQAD
# Target sequence (P55210 207-303 limits assumed): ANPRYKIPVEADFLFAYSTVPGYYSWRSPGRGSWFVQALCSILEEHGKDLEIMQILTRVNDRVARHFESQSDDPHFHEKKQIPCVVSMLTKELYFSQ
# Tau fil binding = qHTS Assay for Tau Filament Binding. recombinant tau filaments, thioflavin S fluorescence, 15 h; filaments grown with octadecylsulfate alongside compound. Potency, µM (highest dose often 57.1 µM), for the others: top-dose activity change, negative = inhibition. hit rate 2% among 71,000;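 note: % is set by controls: 0 for no effect and ±100 for the full control effect; actives lower thioflavin S fluorescence by blocking filaments or displacing dye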
#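 Read-out: ThS fluorescence, 450 nm excitation/510 nm emission; lower signal marks blocked filament formation or displaced dye. Tau at 1 uM with 30 uM ODS, 10 uM ThS, 5 mM DTT, 100 mM NaCl, 10 mM HEPES pH 7.4; 15 h, 37 C.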
# DNA Pol III inh = qHTS Assay for Inhibitors of DNA Polymerase III Holoenzyme System; reconstituted DNA polymerase III holoenzyme replication, biochemical; Potency, µM (top dose mostly 57.1 µM), for inactives: at the highest dose activity change, negative = inhibition; hit rate 0.25% among 71,000; AID 603, 2007; note: % is set by controls: 0 for no effect and ±100 for the full control effect
#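 Reconstituted *E. coli* holoenzyme (0.35 nM Pol III, 1 nM beta, 154 nM SSB, 2 nM primase) was preincubated with compound for 15 min at RT. Synthesis on 1.4 nM ssM13Gori ran 35 min, then was stopped with PicoGreen/EDTA and read as dsDNA fluorescence.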
# Caspase-1 inhib = qHTS Assay for Allosteric/Competitive Inhibitors of Caspase-1 | P29466 | Caspase-1 enzyme, Ac-WEHD-AFC fluorogenic rate | Potency, µM (series often up to 57.5 µM), inactives show at the highest dose activity change, negative = inhibition, usual class: inhibitors | hit rate 0.03% among 75,000 | AID 900, 2007;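 note: plate controls were vehicle for no effect and no substrate for full effect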
# Target sequence (P29466 120-297 limits assumed): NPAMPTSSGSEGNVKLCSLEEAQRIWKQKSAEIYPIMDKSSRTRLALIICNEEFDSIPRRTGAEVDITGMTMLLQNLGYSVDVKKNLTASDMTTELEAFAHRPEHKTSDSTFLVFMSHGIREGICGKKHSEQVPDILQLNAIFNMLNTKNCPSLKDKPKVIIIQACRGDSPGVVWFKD
# Target sequence (P29466 317-404 limits assumed): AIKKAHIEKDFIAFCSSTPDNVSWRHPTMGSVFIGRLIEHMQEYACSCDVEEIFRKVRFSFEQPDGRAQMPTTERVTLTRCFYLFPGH
# Numbers without * were called inactive; i = inactive; u = inconclusive; x = no result shown; ! = not confirmed by another sample; [ ] = dose if it differs, or a comment. Unless noted, calls come from the whole dose curve; as a rule, active = well fitted curve in the direction sought with a large enough effect; inconclusive = small, poorly fitted or top-dose-only effect, or another doubt; inactive = no such curve, though single readings can be large; an effect the other way counts as inactive or inconclusive. Potency is the fitted concentration of half-maximal effect.
SMILES,ALOX15 inhib,Casp7 inh,Tau fil binding,DNA Pol III inh,Caspase-1 inhib
COc1cc(NC(=O)c2ccc(Cl)cc2)c(OC)cc1NC(=O)CN1CCOCC1,-4.3%,-1.9%,20µM*,-1.7%,1.3%
Nc1ncnc2c1nc(Br)n2[C@H]1O[C@H]2COP(=O)(O)O[C@H]2[C@@H]1O,u,1.6%,39.8µM*,-4.5%,-0.1%
COC(=O)c1ccccc1NC(=O)CSc1nnnn1-c1ccc(C)cc1C,u,-9.3%,10µM*,-1.7%,-8.0%
N=c1c(C(=O)NCc2ccc(F)cc2)cc2c(=O)n3ccccc3nc2n1CC1CCCO1 (stereo unspecified),-13.6%,u,3.16µM*,-3.2%,x
CN(C)c1ccc(N/C=C/C(=O)c2ccccc2)cc1,u,-4.4%,15.8µM*,-3.5%,-6.1%
CCn1c2ccccc2c2cc(NC(=O)Cc3ccc(S(=O)(=O)N4CCOCC4)s3)ccc21,-16.5%,-2.2%,6.31µM*,-5.0%,-1.8%
Cc1nc(NCc2ccccc2)c2nc(-c3ccccc3)n(CCCN3CCOCC3)c2n1,u,-0.1%,32.3%,3.5%,-0.6%
CCCOC(=O)c1ccc(Oc2c(-c3ccc(O)cc3O)n[nH]c2C)cc1,u,-12.5%,20µM*,-3.8%,-4.3%
CO[C@H]1COC(=O)C/C=C\[C@H](C)[C@@H](OC)COC(=O)[C@@H](C)COC(=O)C/C=C\[C@@H]1C,4.6%[11.4 µM],0.9%[11.5 µM],x,x,-0.8%[11.5 µM]
Cc1sc(N)c(C(=O)c2cccc(C(F)(F)F)c2)c1C,-13.4%[25.6 µM],-2.5%,31.6µM*,-2.1%,0.7%
COc1ccc(CNC(=O)c2cc3c(=O)n4ccccc4nc3n(Cc3ccco3)c2=N)cc1,-27.4%,u,229.1%,-17.0%,x
CCN(CC)CCN1C(=O)c2oc3ccccc3c(=O)c2C1c1ccccc1 (stereo unspecified),5.0%,-0.9%,-20.5%,1.2%,-2.8%
COc1cccc(-c2cc(=O)c3cc(O)ccc3o2)c1,6.4%[25.6 µM],0.8%,31.6µM*,-13.8%,-0.1%
N=c1c(C(=O)NCc2ccco2)cc2c(=O)n3ccccc3nc2n1CCc1ccccc1,12.6µM*,u,0.631µM*,-16.1%,x
Cc1onc(-c2ccccc2)c1-c1ccc(S(N)(=O)=O)cc1,-7.2%,1.0%,x,x,0.8%
Cc1ccc(CNC(=O)c2cc3c(=O)n4cccc(C)c4nc3n(CC3CCCO3)c2=N)cc1 (stereo unspecified),-0.3%,u,1.26µM*,-5.8%,x
CCc1ccc2oc(-c3cc(N)ccc3O)nc2c1,u,-10.6%,25.1µM*,-5.6%,-9.4%
COc1cc(NC(=O)c2ccccc2)c(OC)cc1NC(C)=O,4.3%,0.5%,-17.4%,-3.8%,0.7%
N[C@@H](CSCc1ccc(I)cc1)C(=O)O,8.4%[11.4 µM],-0.5%[11.5 µM],6.5%[11.4 µM],-4.3%[11.4 µM],-3.1%[11.5 µM]
COc1cccc(-c2nccc(NCc3ccccc3)n2)c1,12.6µM*,-4.4%,-15.6%,-10.3%,-5.1%
CCOc1cc(N2CCOCC2)c(OCC)cc1NC(=O)CCS(=O)(=O)c1ccc(Cl)cc1,-2.3%,-0.5%,25.1µM*,-1.9%,-4.0%
Cc1nc(N2CCOCC2)c2nc(-c3ccccc3)n(CCN3CCCCC3)c2n1,7.8%,-2.2%,6.6%,-2.1%,2.9%
Cn1c(=O)c(-c2cc(F)cc(F)c2)nc2cnc(Oc3cccc(Cl)c3)nc21,-9.5%,u,10µM*,4.5%,x
Cc1cc(C)c(-c2cc([C@H](C)O/N=C3/[C@H]4OC4[C@@H](O)[C@H]4[C@H]3CCn3c(=O)n(-c5ccccc5)c(=O)n34)on2)c(C)c1 (stereo partly specified),0.5%[11.4 µM],-4.8%[11.5 µM],x,x,-7.7%[11.5 µM]
CN(C)c1ccc(NC(=O)CCCc2ccccc2)cc1,10µM*,-1.1%,20µM*,-2.5%,0.0%
SMILES,ALOX15 inhib,Casp7 inh,Tau fil binding,DNA Pol III inh,Caspase-1 inhib
COCCNC(=O)[C@H](C)/C=C/C(NC(=O)OCc1ccccc1)c1ccc(C(=O)OC)cc1 (stereo partly specified),-6.1%,-0.1%,3.1%,-2.3%,-1.3%
Oc1c(Cl)cc(CN(Cc2cc(Cl)c(O)c(Cl)c2)C2CCCCC2)cc1Cl,-2.7%[11.4 µM],-0.5%[11.5 µM],-0.5%[11.4 µM],-9.0%[11.4 µM],0.9%[11.5 µM]
CCOC(=O)c1cnc2c(C)c(Cl)ccc2c1N1CCOCC1,6.2%,-1.9%,-9.3%,-2.5%,0.5%
O=C(CC1N=C2c3ccccc3N=C(SCc3ccc(Cl)cc3)N2C1=O)NCc1ccco1 (stereo unspecified),25.1µM*,-22.9%,-1.2%,-3.8%,-10.4%
COc1cccc(-c2nccc(NCc3ccccc3OC)n2)c1,25.1µM*,-4.4%,-14.1%,4.2%,-3.3%
COc1ccc(OC)c(Nc2cc(-c3ccccc3)nc(N)n2)c1,u,1.8%,15.8µM*,-0.6%,-1.2%
Nc1cccc(C(F)(F)F)c1,-5.5%,-9.7%,88.0%,-6.4%,-1.9%
Oc1ccc2c(c1)OC(c1ccc(O)c(O)c1)C(O)C2 (stereo unspecified),12.6µM*,-3.7%,x,x,1.6%
O=C(O)[C@@H]1CCCN[C@H]1C(=O)O,5.2%,0.5%,-7.7%,-2.2%,3.2%
CCOC(=O)SC1=N/C(=C\c2ccc(N(C)C)cc2)C(=O)S1,-28.8%,-6.2%,3.16µM*,-3.9%,-3.4%
COc1ccc(N2CCN(CCCNC(=O)CC3Oc4ccc(C)cc4NC3=O)CC2)cc1 (stereo unspecified),-28.3%,1.7%,25.1µM*,-4.3%,1.3%
Cc1nc(NCc2ccccc2)c2nc(-c3ccccc3)n(CCN3CCCCC3)c2n1,20µM*,-1.6%,12.1%,-7.3%,-1.9%
Cc1cc(O)ccc1Nc1nc2ccccc2nc1Nc1ccc(O)cc1C,15.8µM*,u,7.94µM*,0.0%,u
Cc1ccc(-c2cc(C(=O)NCCCn3ccnc3)c3cc(Br)ccc3n2)o1,u,u,15.8µM*,-14.9%,x
COc1ccc(OC)c(NC2c3ncccc3C(=O)N2Cc2ccco2)c1 (stereo unspecified),u,-0.8%,-29.0%,-4.4%,2.5%
CC(C)=CCC/C(C)=C/CO/N=C1/C[C@@H](O)[C@@H](O)[C@@H]2[C@@H]3C(=O)N([C@@H](C)c4ccccc4)C(=O)[C@H]3CC[C@@H]12,-6.8%[11.4 µM],0.4%[11.5 µM],x,x,1.4%[11.5 µM]
O=C1C(Cl)=C(N2CCOCC2)C(=O)N1c1cccc(Cl)c1,3.98µM*,-5.8%,10.0%[11.4 µM],-1.1%[11.4 µM],-8.4%
Cc1c(N2C(=O)c3ccc4c5c(ccc(c35)C2=O)CC4)c(=O)n(-c2ccccc2)n1C,25.1µM*,-26.9%,15.8µM*,25.1µM*,-6.3%
CNCCCC1c2ccccc2C=Cc2ccccc21,-5.3%[25.6 µM],-0.7%[25.7 µM],5.01µM*!,2.4%[25.6 µM],-0.3%[25.7 µM]
CCC(=O)Nc1ncnc2ncn(C(=O)CC)c12,5.2%[11.4 µM],0.6%[11.5 µM],-9.6%[11.4 µM],0.1%[11.4 µM],-0.8%[11.5 µM]
COc1ccc(C(=O)O)cc1NS(=O)(=O)c1cccc2nsnc12,-0.2%,-0.5%,1.0%,-1.8%,-1.4%

# Assay outcomes: PubChem BioAssay, National Center for Advancing Translational Sciences (NCATS)
